Screening data as filed in PubChem BioAssay.
This is a sample that favours compounds with a hit; in the whole collection about 3% have one here.
ALOX12 inhib = qHTS Assay for Inhibitors of 12-hLO (12-human lipoxygenase); purified 12-hLO, xylenol orange hydroperoxide absorbance; Potency, µM (highest dose often 57.1 µM), inactives show top-dose activity change, negative = inhibition, most hits filed as inhibitors; 150,000 tested, 0.12% active; also: potency is read from the fitted curve at half-maximal effect; nearly all actives have a fitted effect of over 55% in size
Target sequence (P18054 whole entry, looked up): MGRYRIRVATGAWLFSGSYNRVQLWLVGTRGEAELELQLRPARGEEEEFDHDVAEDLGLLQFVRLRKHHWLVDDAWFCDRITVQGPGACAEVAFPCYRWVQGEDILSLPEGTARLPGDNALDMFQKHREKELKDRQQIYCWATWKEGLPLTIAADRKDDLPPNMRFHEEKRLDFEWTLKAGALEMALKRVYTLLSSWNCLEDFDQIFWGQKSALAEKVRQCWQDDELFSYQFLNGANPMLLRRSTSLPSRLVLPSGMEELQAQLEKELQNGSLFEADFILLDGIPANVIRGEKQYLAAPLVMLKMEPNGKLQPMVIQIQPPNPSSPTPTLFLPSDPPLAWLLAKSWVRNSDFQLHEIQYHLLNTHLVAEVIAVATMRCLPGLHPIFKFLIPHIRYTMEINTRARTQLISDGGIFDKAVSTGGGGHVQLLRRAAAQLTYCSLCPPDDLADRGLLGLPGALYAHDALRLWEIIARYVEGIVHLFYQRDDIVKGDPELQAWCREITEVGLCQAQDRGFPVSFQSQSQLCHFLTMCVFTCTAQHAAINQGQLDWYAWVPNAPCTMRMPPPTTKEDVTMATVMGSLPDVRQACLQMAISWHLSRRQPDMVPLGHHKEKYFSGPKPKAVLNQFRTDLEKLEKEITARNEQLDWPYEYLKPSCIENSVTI
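Lipoxygenase turnover measured by absorbance at 573 and 405 nm after Fe-XO development. Human 12hLO 150 nM, arachidonate 40 uM, pH 7.0 Hepes buffer with detergent; 15 min compound preincubation, 30 min reaction.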
15-hLO-2 inh = qHTS Assay for Inhibitors of 15-hLO-2 (15-human lipoxygenase 2); Polyunsaturated fatty acid lipoxygenase ALOX15B (Homo sapiens), O15296; purified 15hLO-2, xylenol orange hydroperoxide absorbance; Potency, µM (highest dose often 57.1 µM), without a hit: at the highest dose activity change, negative = inhibition, most hits filed as inhibitors; 110,000 tested, 0.56% active; also: potency is read from the fitted curve at half-maximal effect; nearly all actives have a fitted effect of over 60% in size
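Enzyme 50 nM, AA 45 uM, 25 mM Hepes pH 7.5 + 0.01% Triton X-100; cpd preinc 15 min RT, rxn 90 min RT; stop/detect with 200 uM XO + 300 uM Fe(II) in 50 mM H2SO4, 30 min; A573/A405.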
PNC assembly inh = High Content Assay for Compounds that inhibit the Assembly of the Perinucleolar Compartment; PC3M PTB-GFP, PNC prevalence imaging, 16 h; active compounds read low; activity change (PNC), negative = inhibition, % at 10 µM; 140,000 tested, 3.1% active; AID 2417, 2010;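 active = readout at or below -70, meaning at least 70% loss of cells showing the perinucleolar compartment, a nuclear body marking cancer cells; inconclusive = readout between -30 and a set limit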;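 also: plate controls were DMSO wells for no effect and camptothecin positive control wells for full effect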
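Read-out is percentage of cells bearing a perinucleolar compartment, from automated 20x imaging of fixed, Hoechst-stained PC3M PTB-GFP cells. Cells were seeded 4 h, then exposed 16 h to compound (23 nl of library stock) in duplicate plates.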
IMPase cell inh = qHTS Assay for Identifying the Cell-Membrane Permeable IMPase Inhibitors; CHO-M1 cells, IP1 accumulation, HTRF TR-FRET ratio; AID 901, 2007; 120,000 tested, under 10 active; inhibition (IP1 accumulation), % at 46.1 µM; active = well fitted curve in the direction sought with a large enough effect in the signal ratio, not every such curve was filed as active; inconclusive = small, poorly fitted or top-dose-only effect, or a change in a side signal; inactive = no such curve, though single readings can be large or run the other way; the % refers to the signal ratio;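 also: cells stimulated with carbachol in lithium chloride buffer; plate controls were DMSO basal wells for no effect and reference inhibitor wells for full effect; higher means more IMPase inhibition seen as more IP1 and lower FRET ratio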
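Cellular IMPase inhibition is scored as a rise in cytosolic IP1, detected by competitive TR-FRET between d2-labelled IP1 and a europium anti-IP1 antibody. M1-expressing CHO cells were stimulated with carbachol for 30 min at 37C, with lithium (50 mM LiCl) present in the buffer.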
* hit, by the source's call; ? = inconclusive; / = not tested or not shown; [ ] = another dose, or the depositor's remark. Unless noted, calls follow the shape of the dose curve; as a rule, active = well fitted curve in the direction sought with a large enough effect; inconclusive = small, poorly fitted or top-dose-only effect, or another doubt; inactive = no such curve, though single readings can be large; an effect the other way counts as inactive or inconclusive. Unless noted, % is scaled to controls: 0 for no effect and ±100 for the full control effect.

SMILES	ALOX12 inhib	15-hLO-2 inh	PNC assembly inh	IMPase cell inh
O=C(NNC(=O)c1ccccc1Br)c1ccc(Cl)cc1	-8%	-15%	97	5
COc1ccc(C(c2nnnn2CC2CCCO2)N2CCN(c3ccc(F)cc3)CC2)cc1 (configuration not stated)	-3%	1%	-86*	-6
CC(=O)Oc1ccccc1C(=O)O	-4%	-7%	/	-3
O=C(O)/C=C\c1c2ccc(=O)c(O)c-2oc2c(O)c(O)ccc12	-24%[11.4 µM]	?	/	/
Cc1ccc(C2CC2C(=O)NNC(=S)Nc2ccc(Cl)cc2)cc1 (configuration not stated)	17%	/	-97*	-2
COc1ccc(OC)c(S(=O)(=O)N2CCC(C(=O)N3CCN(Cc4ccccc4)CC3)CC2)c1	-4%	-1%	-80*	-4
CCOc1ccc(-n2nc3c(=O)n(CCN4CCCCC4)nc(C)c3c2C)cc1	0%	/	37	/
O=C(Cn1c(=O)[nH]c2ccsc2c1=O)NC1CCCCCC1	-2%	/	-100*	-8
CN[C@@H](CC(C)C)C(=O)N[C@@H]1C(=O)N[C@H](CC(N)=O)C(=O)N[C@H]2C(=O)N[C@H]3C(=O)N[C@H](C(=O)N[C@H](C(=O)O)c4cc(O)cc(O)c4-c4cc3ccc4O)[C@H](O)c3ccc(c(Cl)c3)Oc3cc2cc(c3O[C@@H]2O[C@@H](CO)[C@@H](O)[C@@H](O)[C@H]2O[C@H]2C[C@](C)(N)[C@H](O)[C@H](C)O2)Oc2ccc(cc2Cl)[C@@H]1O	-8%	-14%	/	1
COc1ccc(-c2c[n+]3c(n2-c2ccccc2)CCCCC3)cc1	-1%	/	-22	4
COc1cccc(C2=NOC(C(=O)NCc3ccc(F)cc3)C2)c1 (configuration not stated)	-7%	-3%	27	5
CCC(C)C1/C=C\CCCC(=O)N1Cc1ccc(C)cc1 (configuration not stated)	-6%[0.00818 µM]	-12%[0.0915 µM]	/	/
Oc1ccc(-c2csc(-c3ccccc3)n2)cc1O	13µM*	4µM*	?	8
Cc1nc(Nc2nc(CSc3nc4ccccc4[nH]3)cc(=O)[nH]2)nc2ccccc12	1%	/	-97*	/
CC(C)(O)c1cc(=O)sc2nc3ccccc3n12	-3%	/	-100*	4
CCCCNCc1cc(OCC)c(OCC(N)=O)cc1Br	-1%	4%	-25	-4
CCCc1cc(=O)[nH]c(SCC(=O)Nc2ccc(OC(F)F)cc2)n1	2%	-3%	-94*	-1
C/C(Cn1nnc([N+](=O)[O-])n1)=N\NC(=O)c1ccc(C)cc1	2%	/	-109*	/
COC(=O)[C@@]1(Cc2ccccc2)[C@H]2c3cc(C(=O)N4CCCC4)n(CCc4ccccn4)c3C[C@H]2CN1C(=O)c1ccccc1	-1%	-1%	/	/
O=C(NCc1ccc2c(c1)OCO2)C12CN(Cc3ccccc3)CC1C(c1cccc([N+](=O)[O-])c1)=NO2 (configuration not stated)	-1%	-1%	-87*	-1
Cc1nc2ccc(NC(=O)Nc3ccnc4cccnc34)cc2o1	-4%	25%	/	-2
COc1ccc(NC(=O)C2CCC(=O)N2S(=O)(=O)c2ccc(C)cc2)c(OC)c1 (configuration not stated)	-15%	4%	?	-15
Cc1ccccc1-n1c(=O)cc(N2CCC3(CC2)OCCO3)[nH]c1=O	2%	/	-119*	8
O=S(=O)(c1cccc(C(F)(F)F)c1)N1CCN(C(=S)NCc2ccco2)CC1	-4%	/	-109*	/
CCCCCn1c(SCCCC)nc2c1c(=O)[nH]c(=O)n2C	-3%	-11%	5	-1
SMILES	ALOX12 inhib	15-hLO-2 inh	PNC assembly inh	IMPase cell inh
Cc1ccc(S(=O)(=O)CCC(=O)OCc2ccc(Cl)c(Cl)c2)cc1	-8%	/	-112*	-9
Cc1ccc(/C=N/NC(=O)c2cc(C3CC3)nc3ccccc23)o1	-3%	/	-108*	/
COc1ccc2c(c1)-c1ccccc1S(=O)(=O)N2C(C)=O	3%	-4%	-114*	6
O=C(OCc1nnc(-c2ccc(Cl)cc2)o1)c1ccncc1	-23%	-10%	28	-9
CC(C)c1nc2oc3c(NCC4CCCO4)ncnc3c2c2c1CCC2 (configuration not stated)	-1%	6%	-98*	4
S=C(Nc1ccc2c(c1)Cc1ccccc1-2)Nc1ccc2c(c1)Cc1ccccc1-2	-2%[11.4 µM]	-4%[11.4 µM]	/	/
CC(Oc1ccccc1Cl)c1nnc(N)s1 (configuration not stated)	4%	10%	-117*	3
CCOC(=O)N1CCN(C(=O)c2ccc3c(c2)sc2nc(-c4ccc(OC)cc4)cn23)CC1	-1%	0%	18	2
